High-throughput results deposited in PubChem by National Center for Advancing Translational Sciences (NCATS).
D1 agonist – human D1 receptor agonism | P21728 | HEK293 T-REx D1 cells, calcium flux, agonist mode | activation, % at 2 µM | hit rate 1% among 360,000; in the data active = activation above about 30%
Target sequence (P21728 whole entry, looked up): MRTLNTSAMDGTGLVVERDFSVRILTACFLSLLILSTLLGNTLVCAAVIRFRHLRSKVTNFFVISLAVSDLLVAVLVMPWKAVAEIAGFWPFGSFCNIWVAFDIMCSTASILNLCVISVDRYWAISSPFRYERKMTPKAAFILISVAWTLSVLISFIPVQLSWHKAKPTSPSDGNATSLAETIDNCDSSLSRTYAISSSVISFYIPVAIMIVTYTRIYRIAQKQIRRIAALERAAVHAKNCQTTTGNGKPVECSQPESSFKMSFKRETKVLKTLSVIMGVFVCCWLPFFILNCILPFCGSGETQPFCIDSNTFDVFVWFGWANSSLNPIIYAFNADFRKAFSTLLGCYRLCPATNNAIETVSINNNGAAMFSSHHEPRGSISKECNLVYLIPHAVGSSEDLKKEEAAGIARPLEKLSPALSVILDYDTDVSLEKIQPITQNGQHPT
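Inducible HEK293 T-REx D1 cells, force-coupled to calcium signalling, were plated at 4000 cells/well with tetracycline and held overnight at 30 C. After no-wash calcium dye loading, compound-evoked calcium rise over 180 s flagged agonists.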
D1 PAM – human D1 dopamine receptor positive modulation; HEK293 TREx D1 cells, calcium flux, dopamine EC20 potentiation; potentiation, % at 10 µM; hit rate 0.036% among 360,000; AID 504651; in the data active = potentiation above about 30%
DRD3 agonist – D3 dopamine receptor (human) agonism | P35462 | D3R DiscoveRx beta-arrestin cells, luminescence, 90 min | max activation, % | hit rate 0.58% among 410,000 | AID 652048; in the data active = max activation above about 30%
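Agonist-mode cell screen: cells plated at 1500/well and incubated overnight at 37 °C, then exposed to library compounds for 90 min at 37 °C. Detection reagent was added for 30–60 min at room temperature, and luminescence was read.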
D3 antag – D3 dopamine receptor (human) antagonism; P35462; D3R cells, DiscoveRx beta-arrestin luminescence, antagonist mode; stronger effect = lower value; max response, negative = inhibition, %; hit rate 2.5% among 360,000; AID 652054; in the data active = max response below about -50%; inconclusive = no clear call, values can overlap the other calls
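Cells expressing the human receptor were seeded at 1500 cells/well, incubated overnight at 37 degrees C in 5% CO2, then exposed to library compounds with dopamine controls for 90 minutes at 37 degrees C before luminescent detection.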
BCR signal inh – blocks chronic active B-cell receptor signaling; Potency, µM (series often up to 46.1 µM), most hits filed as inhibitors; ABC-DLBCL IkBa-CBG/CBR reporter, luminescence ratio, 4 h; hit rate 0.05% among 340,000; AID 493014; active = well fitted inhibition curve with a large enough effect in the signal ratio, with a control signal flat, not every such curve was filed as active; inconclusive = small, poorly fitted or top-dose-only effect, or effect the other way, or a change in a side signal; the % refers to the signal ratio
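Concentration-response series (up to 46 uM) were applied to TMD8 dual-reporter cells for 4 h at 37C with doxycycline. Green/red ratio, after filter-overlap correction, defined %Activity; red signal alone was normalised to basal cells and zero luminescence.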
D1 antagonist – blocks dopamine activation of the human D1 receptor. P21728. HEK293 TREx D1 cells, calcium flux, dopamine EC80; stronger effect = lower value. activity change, negative = inhibition, % at 10 µM. hit rate 3.2% among 360,000. AID 504652; in the data active = activity change below about -30%
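Cells carrying a force-coupled, tetracycline-inducible human D1 receptor report calcium flux. Each well gets a 10 s baseline, compound with 180 s monitoring, then an EC80 dopamine stimulus with a second 180 s kinetic read.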
Each line names hits and unclear results; the compound was inactive in the other large screens. Only some compounds are listed: those with a hit (about 6% of all), similar ones and a draw of the others.

CCOC(=O)Cc1csc(NC(=O)Cc2ccc(Cl)cc2)n1	none
CCC(=O)Nc1cnc(NC(=O)c2cccc(F)c2)cc1C	BCR signal inh inconclusive
O=C(NN=Cc1c(O)ccc2ccccc12)C1CC1	none (no result: D1 agonist, D1 PAM, BCR signal inh, D1 antagonist)
Clc1ccc(Cl)c(OCCN2CCOCC2)c1	D3 antag -52
O=C(c1cccs1)N1CCC(c2ccccc2)C1 (centres undefined)	D3 antag -59.5, BCR signal inh inconclusive, D1 antagonist -85.1
Cc1ccc(N2CCN(C(CCc3ccccc3)C(=O)Nc3c(C)cccc3C)CC2)cc1 (centres undefined)	none (no result: D1 agonist, D1 PAM, BCR signal inh, D1 antagonist)
O=S(=O)(c1ccc(F)c(F)c1F)N1CCN(C(=S)NC2CC3CCC2C3)CC1 (centres undefined)	D1 antagonist -30
COc1ccc(Nc2nnc(-n3nc(C)cc3C)c3ccccc23)cc1	none (no result: D3 antag, BCR signal inh)
C[C@@H]1ON(C)[C@H]2C[C@H]3c4[nH]c5ccc(-c6ccc7c(c6)OCO7)cc5c4CCN3C(=O)[C@@H]12	none (no result: D1 agonist, D1 PAM, BCR signal inh, D1 antagonist)
COc1ccc2c(c1)[nH]c1c(=O)n(CCCN3CCOCC3)cnc12	D1 antagonist -30.8
CCCNC(=O)C1CCC(Cn2c(=O)c3sccc3n(CC(=O)Nc3ccccc3C)c2=O)CC1 (centres undefined)	none (no result: D3 antag, BCR signal inh)
Cc1ccsc1C=C1C(=O)c2ccccc2C1=O	D3 antag -56
Cc1ccc(N2CCN(C(=O)c3c(C)oc4ncn(CC(C)C)c(=O)c34)CC2)c(C)c1	none (no result: D3 antag, BCR signal inh)
CCOCC(=O)Nc1cccc(OC)c1	D3 antag inconclusive, BCR signal inh inconclusive
O=C(Nc1nnc(-c2ccc(Cl)cc2)o1)Nc1ccccc1Cl	none
COc1ccc(C(=O)NC(=S)N2CCN(c3ccc([N+](=O)[O-])cc3)CC2)cc1	D3 antag inconclusive, D1 antagonist -31
O=C(N/N=C\c1ccncc1)c1ccccc1O	BCR signal inh inconclusive
CCO[C@@H]1OC(C(=O)NCc2ccccc2)=C[C@H](c2cn(C(C)=O)c3ccccc23)[C@H]1CCCO	DRD3 agonist 67
O=[N+]([O-])c1cc(Br)cc(/C=N/n2cnnc2)c1O	D3 antag inconclusive
O=C(NC(NC(=S)Nc1ccc(Cl)c(Cl)c1)C(Cl)(Cl)Cl)c1ccco1 (centres undefined)	BCR signal inh inconclusive (no result: D1 agonist, D1 PAM, D1 antagonist)
C=CCN1C(=Nc2cccnc2)SCC1(O)c1ccc(C)cc1 (centres undefined)	D1 antagonist -56 (no result: DRD3 agonist, D3 antag)
Cc1ccccc1S(=O)(=O)N(C)C[C@H]1OCc2cn(nn2)CCCC(=O)N([C@H](C)CO)C[C@@H]1C	none (no result: D1 agonist, D1 PAM, BCR signal inh, D1 antagonist)
Cc1cccc(OCC(=O)Nc2ccccc2OCc2cc(=O)n3ccccc3n2)c1	none (no result: D3 antag, BCR signal inh)
CCn1ccc2cc(S(=O)(=O)N3CCC(C(=O)NCc4ccc(OC)cc4)CC3)ccc21	none (no result: D3 antag, BCR signal inh)
COc1ccc(C(=O)N2CCN(C3CCCCC3)CC2)c(OC)c1	D3 antag -86
Clc1cccc(-c2ccc(CNCCCN3CCOCC3)o2)c1	D3 antag -80
Cc1ccc(-c2noc(CCC(=O)NC3CCN(Cc4ccccc4)CC3)n2)cc1	none
COc1ccc(N(CC(=O)N/N=C/c2ccc(-c3ccc([N+](=O)[O-])cc3)o2)S(=O)(=O)c2ccc(C)cc2)cc1Cl	none
CCOC(=O)c1cnn(-c2ccccc2)c1NC(=O)C(F)(F)C(F)(F)C(F)(F)F	D3 antag -67.6
CC(C)(C)c1ccc(OCCCNCc2ccccc2)cc1	D1 agonist 61, D3 antag inconclusive, BCR signal inh inconclusive
CCC1CCCN1Cn1cnc2c([nH]c3ccc(OC)cc32)c1=O (centres undefined)	D3 antag -72.8
O=C(CCC(=O)N1CCCC1)Nc1ccc(Cl)c(Cl)c1	D1 antagonist -33
c1ccc2c(OCCCN3CCCCCC3)cccc2c1	D3 antag -60.2
O=C(NC(=S)N1CCOCC1)c1ccc([N+](=O)[O-])cc1	BCR signal inh 23µM
O=C(CCc1c[nH]c2ccccc12)NCCc1ccc(Cl)cc1	BCR signal inh inconclusive, D1 antagonist -33
